# A selection: hits, their analogues and other compounds. The true share with any hit is near 3.8%.
# Mdm2-MdmX inh: disrupts the human Mdm2-MdmX interaction; hit rate 3% among 330,000; inhibition, % at 8 µM; O15151+Q00987; SaOS-2 split-luciferase Mdm2/MdmX complementation, luminescence;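 active = inhibition of at least 50% at 8 µM in the primary screen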
# Jurkat NFkB inh: lowers PMA/ionomycin-induced NF-kB signal in Jurkat cells; PMA/ionomycin-induced NF-kB luciferase reporter, luminescence; hit rate 0.53% among 330,000; inhibition, % at 4 µM; in the data active = inhibition above about 50%
# NTR1 ag: NTR1 (human) agonism; AID 493036; hit rate 0.17% among 330,000; NTR1-U2OS beta-arrestin-GFP spot imaging, agonist mode; activation, % at 20 µM; P30989;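 active = activation at or above 40% of the spot to cytoplasm intensity ratio, with at least 20 cells analyzed; inconclusive = wells under 20 cells, flagged as cytotoxic or low count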;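 also: 0% = DMSO without peptide and 100% = 100 nM NTR1 peptide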
# Target sequence (P30989 whole entry, looked up): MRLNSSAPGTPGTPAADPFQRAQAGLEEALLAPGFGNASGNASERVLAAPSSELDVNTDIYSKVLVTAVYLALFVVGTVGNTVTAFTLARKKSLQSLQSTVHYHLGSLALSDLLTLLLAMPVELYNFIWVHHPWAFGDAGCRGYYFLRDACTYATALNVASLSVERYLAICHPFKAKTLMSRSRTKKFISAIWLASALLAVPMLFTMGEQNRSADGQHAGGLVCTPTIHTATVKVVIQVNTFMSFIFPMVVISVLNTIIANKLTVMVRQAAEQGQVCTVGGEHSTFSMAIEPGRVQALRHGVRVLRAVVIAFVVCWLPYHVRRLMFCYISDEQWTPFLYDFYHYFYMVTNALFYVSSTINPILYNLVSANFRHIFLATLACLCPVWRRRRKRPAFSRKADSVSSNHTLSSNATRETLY
# Beta apoptosis: beta cell apoptosis inhibition. AID 435005. protection from apoptosis, % (test concentration not listed). hit rate 0.8% among 300,000. INS-1E cytokine-induced death, ATP luminescence, 48 h; percent of positive-control rescue, neutral wells zero;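 active = Every replicate reaches about 75%, or at least half do and their mean reaches it too, limit read from the data; inconclusive = At least half of replicates reach the limit but their mean does not; inactive = Under half of replicates reach the limit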;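 also: 0% = cytokine-treated negative control wells and 100% = positive control rescue; higher means more ATP so stronger rescue from cytokine killing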
# 697 NFkB inh: inhibitors of the PMA/ionomycin-induced NF-kB reporter in 697 B cells | 697 B-cell NF-kB luciferase reporter, 16 h | inhibition, % at 4 µM | hit rate 0.33% among 330,000; in the data active = inhibition above about 35%
# A1 inh: inhibitors of the anti-apoptotic protein A1, read as caspase activation; MEF A1-2A-BIM cells, Caspase-Glo 3/7 luminescence, 3 h; percent of clofoctol response, vehicle zero; caspase activation, % (no concentration beside the values); hit rate 0.066% among 330,000; AID 2462;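 active = over half of replicate activation scores above 10%, or exactly half above 10 with the replicate mean above 10; inconclusive = replicate mean below 10 yet half the replicates above 10; inactive = over half of replicates below 10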
# Mdm2 MdmX conf: confirmation of human Mdm2/MdmX interaction inhibitors. Mdm2-MdmX binding, luminescent assay. hit rate 55% among 10,000. AID 489028. shares compounds with Mdm2-MdmX inh. inhibition, % at 8 µM; in the data active = inhibition above about 40%
# Full FLuc ctr: counter-screen for Mdm2/MdmX inhibitors: full-length luciferase | hit rate 77% among 6,200 | inhibition, % at 8 µM | AID 504607 | SaOS-2 full-length luciferase counterscreen, luminescence | shares compounds with Mdm2-MdmX inh;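 active = mean inhibition at 8 µM reaching about 37%, which flags the compound as non-specific, limit read from the data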;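 also: p53-null SaOS-2 cells with luciferase driven by a doxycycline-inducible promoter; compound on cells about two nights before reading with doxycycline added after day one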
# * hit, by the source's call; u = inconclusive; x = no result given.
SMILES,Mdm2-MdmX inh,Jurkat NFkB inh,NTR1 ag,Beta apoptosis,697 NFkB inh,A1 inh,Mdm2 MdmX conf,Full FLuc ctr
Cc1ccc(-c2csc(=Nc3cccnc3)n2CCCn2ccnc2)cc1C,71*,30,0,0,-96,0,75*,24
COc1ccccc1NS(=O)(=O)c1cc(NC(=O)c2[nH]c(C)c(C(C)=O)c2C)ccc1N1CCOCC1,61*,29,7,47,-4,2,30,x
CCCCC(CC)CN=C(N)NC(N)=NCCCCCCN=C(N)NC(N)=NCC(CC)CCCC (centres undefined),99*,39,1,114*,6,0,86*,15
COc1ccc(/C=C/C(=O)OCC(=O)NC2CCCC2)c(OC)c1,11,-6,6,-2,19,0,x,x
COc1ccc(-c2nnc(SCc3nc4ccccc4c(=O)[nH]3)o2)cc1,73*,-32,2,-8,-26,-1,58*,105*
COc1cc2oc(-c3ccc(O)cc3)cc(=O)c2c(OC)c1O,51*,3,3,x,14,x,17,x
Cc1nc2ccc3nc(NC(=O)c4ccc5c(c4)OCCO5)sc3c2s1,11,-22,0,-7,-11,-1,x,x
COC(=O)c1c(C)[nH]c(C(=O)CSc2ncnc3sc(-c4ccccc4)cc23)c1C,67*,14,0,-4,-40,1,13,x
O=c1[nH]c(CN2CCN(c3ccccc3O)CC2)nc2scc(-c3ccccc3Cl)c12,-6,16,1,-6,-60,1,x,x
CCCOc1ccc2ccccc2c1/C=N/n1c(C)nnc1-n1nc(C)cc1C,52*,49,2,-2,-3,0,54*,54*
C/C=C1\COC(C(=O)NCCN2CCCC2)(C(F)(F)F)C=C1C=C1CCCCC1 (centres undefined),53*,11,26,9,9,0,20,x
COc1cc(/C=C/C(=O)c2ccc(NS(=O)(=O)c3ccc(C)cc3)cc2)cc(OC)c1O,x,x,x,-19,x,1,x,x
CSc1nc(N(C)NC(=O)c2ccc(Cl)cc2)c2ccccc2n1,62*,43,4,32,-23,1,56*,88*
COc1ccc(-c2cc(C)no2)cc1S(=O)(=O)N1CCN(c2cccc(C)c2)C(C)C1 (centres undefined),53*,34,1,10,-60,0,45*,61*
Cc1nc2ncccn2c1-c1csc(Nc2ccc(O)cc2)n1,72*,3,3,x,3,x,68*,66*
Cc1ccc(NC(CNS(=O)(=O)c2ccc(Cl)cc2)c2ccccc2)cc1 (centres undefined),52*,2,36,9,-2,0,20,x
Cc1ccc(C)c(NC(=O)CSc2nc(=O)n(CCN3CCOCC3)c3c2CCCC3)c1,10,9,1,0,13,2,x,x
CC(=O)c1ccc(N2CCN(S(=O)(=O)c3cc(-c4cc(C)no4)ccc3C(C)C)CC2)cc1,13,9,0,8,-83,0,x,x
CC(C)c1ccc(OCC(=O)Nc2ccccc2C(=O)N2CCOCC2)cc1,23,10,-1,-6,-3,0,x,x
O=C(OCC(=O)N1CCN(C(=O)c2ccco2)CC1)c1cc(-c2ccco2)nc2ccccc12,-5,18,2,1,17,0,x,x
COc1ccc(C(C)NCCC(c2ccc(OC(C)C)cc2)c2ccccc2OC)cc1 (centres undefined),99*,14,68*,82*,-1,2,69*,56*
O=C(OCc1nnc(-c2ccc([N+](=O)[O-])cc2)o1)c1ccc(F)c(S(=O)(=O)N2CCOCC2)c1,3,5,2,x,-4,x,x,x
N=c1n(CCCOc2ccccc2Cl)c2ccccc2n1CC(N)=O,65*,-6,2,5,-13,0,42*,63*
